These results are taken from PubChem BioAssay (NCI).

SMILES strings stand for the structures. The panel holds about 83,000 compounds, 20% with a hit somewhere; the sample as a whole holds those more often.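 Plates (96-well) were seeded with cells, treated with compound at one concentration, and incubated for 48 hours before percent growth was determined.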 Values without a mark were called inactive. Activity calls are given as the source filed them. Rule for the calls: active = growth percent below 10; inactive = the rest.

Common to all, as to experiment: NCI-60 one-dose screen, 48 h (100 = growth as untreated, 0 = no growth, -100 = all killed)
Common to all, as to conditions: 10 µM unless noted

The subject of test [1] is SK-MEL-2 melanoma.
Test [2] concerns EKVX NSCLC.
Test [3] deals with SN12C renal.
Test [4] has as its system UO-31 renal.
Test [5] has as its system TK-10 renal.
Test [6] has as its system ACHN renal.
The subject of test [7] is CAKI-1 renal.
Test [8] relates to A498 renal.
For test [9], the system named is CCRF-CEM leukemia.
Test [10] has as its system MOLT-4 leukemia.
The test system of test [11] is RPMI-8226 leukemia.
Test [12] relates to OVCAR-8 ovarian.
Test [13] deals with OVCAR-5 ovarian.
Test [14] concerns OVCAR-4 ovarian.
Test [15] relates to SK-OV-3 ovarian.
Test [16] has as its system IGROV1 ovarian.
In test [17] the test system is OVCAR-3 ovarian.
Test [18] has as its system HS 578T breast.
For test [19], the system named is NCI/ADR-RES ovarian.
Test [20] has as its system SR leukemia.

As to `CO[C@H](C(=O)[C@@H](O)[C@@H](C)O)[C@@H]1Cc2cc3cc(O[C@H]4C[C@@H](O[C@H]5C[C@@H](O)[C@H](O)C(C)O5)[C@H](O)C(C)(O)O4)cc(O)c3c(O)c2C(=O)[C@H]1O[C@H]1C[C@@H](O[C@H]2C[C@@H](O[C@H]3C[C@@H](OC)[C@H](O)C(C)O3)[C@@H](O)C(C)O2)[C@H](O)C(C)O1` (stereo not given in full), the growth is -54.9% (active) in test [1]; 34.7% in test [2]; 20.5% in test [3]; 41.7% in [4]; 37% in [5]; 25.9% in test [6]. For the same molecule, the growth was 68.9% in test [7]; -30.9% (active) in test [8]; 54.5% in test [9]; 37.9% in test [10]; 26.7% in test [11]; 24.3% in test [12]. Besides, the growth is 21% in test [13]; 42.2% in test [14]; 17.3% in test [15]; 32.6% in [16]; 21.7% in [17]; 26.4% in test [18]. In addition, in [19], the growth is 102%.

Regarding `O=S(=O)(Nc1cc(Sc2cccc3cccnc23)c(O)c2ccccc12)c1ccccc1`, the growth is 13.4% in test [1]; 36.4% in test [2]; 29.6% in test [3]; 23.7% in [4]; 23.4% in [5]; 16.9% in test [6]. The growth in test [7] is 25.9%; in test [8], 70.4%; in [9] it was 4.22% (active); in [10], -7.99% (active); in test [20], 5.4% (active); in test [12], 9.56% (active). The growth in test [13] was 47.1%; in test [14], -100% (active); in test [15] it was 52.1%; in test [16], 10.4%; in test [17], -81.2% (active); in test [18], 40.3%. Besides, the growth in [19] was 8.88% (active).

For `O=C(Nc1ccccc1O)c1ccc(CNC(=O)c2ccsc2Nc2ccnc(C(F)(F)F)c2)cc1`, the growth in [1] is -20.9% (active); in test [2], 37.8%; in test [3], 45.9%; in test [4], 19.1%; in test [5] it was -13.7% (active); in test [6] it was 20.2%. In addition, the growth in test [7] is 9.72% (active); in [8] it was -14.5% (active); in test [9], 5.36% (active); in test [10], 4.64% (active); in test [11], -1.09% (active); in test [12] it was 18.4%. In addition, the growth is 44.3% in test [13]; 47.3% in [14]; 49.1% in test [15]; 31.9% in test [16]; 21.6% in test [17]; 4.47% (active) in test [18]. Further, the growth in [19] is 8.13% (active).

With `Nc1nc(N)c2c(n1)NC(c1cccc(Nc3ccnc4cc(C(F)(F)F)ccc34)c1)CC(c1ccccc1)=N2` (stereo not given), the growth was 35.1% in [1]; 51.5% in test [2]; 65.4% in test [3]; 62.6% in test [4]; 83.1% in test [5]; 75.8% in [6]. In addition, the growth was 42.7% in [7]; 77.8% in [8]; 32.4% in test [9]; 6.47% (active) in test [10]; 9.67% (active) in test [11]; 63% in test [12]. Also, the growth in test [13] was 113%; in [14] it was 57.8%; in [15], 65.3%; in [16] it was 59.4%; in test [17] it was 45.3%; in test [18], 53.7%. For the same molecule, in test [19], the growth was 70.2%.

As to `C=CC(=O)Nc1ccc(Nc2nccc(-c3ccc(N4CCCC4)c(C#N)c3)n2)cc1`, the growth was -0.218% (active) in [1]; 66.6% in test [2]; 41.4% in test [3]; 21% in [4]; 26.1% in [5]; 19.6% in test [6]. The growth in [7] was 18.7%; in test [8], -36.9% (active); in [9], 16.7%; in test [10] it was -8.84% (active); in [11], -10.3% (active); in test [12], 65.9%. Also, the growth in test [13] was 73.4%; in test [14], 47.3%; in test [15], 8.26% (active); in [16] it was 35.9%; in test [17] it was 14.1%; in [18], -5% (active). The growth in test [19] is 57.2%.

With `Cc1ccc(S(=O)(=O)N2CCC(=O)c3ccccc32)cc1`, the growth in [1] was 56.9%; in test [2], 102%; in test [3], 81.2%; in [4], 71.1%; in test [5], 89.1%; in test [6] it was 90.7%. Further, the growth in test [7] was 91.9%; in [8], 83.2%; in test [9], 66.3%; in test [10], 64.1%; in test [20], 39.1%; in test [12], 103%. Moreover, the growth was 91% in test [13]; 99.3% in [14]; 62.2% in test [15]; 85.2% in [16]; 63.4% in test [17]; 71.7% in test [18]. Moreover, the growth in [19] is 72.6%.

Take `CCOC(=O)c1cnc2c(N=Nc3ccc(OC)cc3)c(N)nn2c1N`: the growth in test [1] was 102%; in [2], 103%; in [3] it was 95.2%; in [4] it was 94.2%; in [5], 104%; in [6], 109%. Moreover, the growth is 96.6% in test [7]; 92.5% in test [8]; 103% in test [9]; 88% in test [10]; 112% in test [20]; 102% in [12]. For the same molecule, the growth is 110% in [13]; 111% in test [14]; 108% in test [15]; 93.7% in test [16]; 113% in test [17]; 104% in test [18]. For the same molecule, the growth in [19] was 98.9%.

For `C#COc1cccc(Nc2ncnc3cc(NC(=O)[C@@H](C)Cl)ccc23)c1`, the growth in [1] is 27.4% [6.25 µM]; in test [2], 36.7% [6.25 µM]; in test [3] it was 22% [6.25 µM]; in [4], 29.2% [6.25 µM]; in test [5], 10.6% [6.25 µM]; in test [6] it was 20.8% [6.25 µM]. Also, the growth was 19.4% [6.25 µM] in test [7]; 11.8% [6.25 µM] in test [8]; 3.09% [6.25 µM] (active) in [9]; 11.4% [6.25 µM] in [10]; -6.79% [6.25 µM] (active) in test [11]; 11.9% [6.25 µM] in test [12]. Also, the growth is 25% [6.25 µM] in test [13]; 52.8% [6.25 µM] in test [14]; -5.9% [6.25 µM] (active) in [15]; 8.48% [6.25 µM] (active) in [16]; -6.96% [6.25 µM] (active) in test [17]; 17.4% [6.25 µM] in test [18]. Moreover, the growth in [19] is 6.35% [6.25 µM] (active).

As to `Nc1nc2c(c3ncccc13)C(c1cccc(Cl)c1)Cc1ncccc1-2` (stereo not given), the growth in [1] was 25.3%; in [2], 39.8%; in test [3] it was 36.7%; in [4] it was 38%; in test [5] it was 55.8%; in [6], 45.5%. In addition, the growth in [7] is 30.2%; in test [8], -7.23% (active); in test [9] it was 19.7%; in test [10], 14.5%; in test [20] it was 8.92% (active); in [12], 23.8%. Besides, the growth in test [13] is 44.7%; in test [14], 52.4%; in test [15], 14.1%; in test [16], 50.5%; in test [17], 0.176% (active); in test [18], 31.1%. Further, in test [19], the growth is 18.7%.

`CCOC(=O)C(=Cc1ccc(-c2ccccc2)cc1)C(=O)OCC`: the growth in [1] is 51.8%; in [2], 95%; in test [3], 67.3%; in test [4] it was 55.4%; in test [5] it was 66%; in test [6], 34%. For the same molecule, the growth in [7] is 85.6%; in test [8] it was 108%; in test [9], 1.19% (active); in test [10], -3.57% (active); in test [11] it was -3.52% (active); in [12], 19.7%. Also, the growth in test [13] is 71%; in test [14] it was 75.5%; in test [15], 95.6%; in test [16], 50.5%; in test [17] it was 52.8%; in test [18] it was 39.7%. For the same molecule, in test [19], the growth was 19.6%.

Consider `CSc1nc(C)c([N+](=O)[O-])c(N)n1`, for which the growth in test [1] was 109%; in [2], 102%; in [3], 99.1%; in test [4], 98%; in [5], 89.4%; in test [6], 112%. In addition, the growth in test [7] is 98.4%; in test [8] it was 101%; in test [9], 62.5%; in [10], 93.4%; in test [20], 96.3%; in [12], 100%. The growth in test [13] was 118%; in test [14], 104%; in test [15] it was 85.1%; in [16] it was 110%; in test [17], 114%; in [18], 104%. In [19], the growth is 102%.

As to `CNCc1cccc2c1OCCOCCOCCNS(=O)(=O)c1ccc(cc1)-c1cnc(N)c(n1)C(=O)N2`, the growth in test [1] is 30%; in test [2], 77.4%; in test [3] it was 19.2%; in test [5] it was 41.7%; in [6], 54.7%; in test [7], 28.4%. Also, the growth in test [8] was 51.5%; in [9] it was 7.66% (active); in test [10], 8.14% (active); in test [20], 3.81% (active); in [11], 65.6%; in test [12] it was 28%. For the same molecule, the growth in [13] is 56.3%; in test [14] it was 50.4%; in test [15], 27.9%; in test [16], 24.8%; in test [17], 2.52% (active); in [18], 48.7%. In [19], the growth was 108%.

In the case of `COc1cc(C(=O)c2c(-c3ccccc3)oc3c(OC)cccc23)cc(OC)c1OC`, the growth is 53% in test [1]; 35.3% in test [2]; 22.1% in test [3]; 61.4% in [5]; 17.7% in test [6]; 19.6% in [7]. For the same molecule, the growth in [8] was -28% (active); in [9], 10.2%; in test [10], 11.4%; in test [20], 6.57% (active); in test [11], 17.6%; in test [12] it was 17.2%. In addition, the growth in [13] is 39.8%; in test [14], 32.3%; in [15] it was 44.2%; in test [16], 12.3%; in test [17] it was -13.2% (active); in test [18], 2.09% (active). Moreover, the growth in [19] was 11.9%.

Take `COc1ccc(C2=NN(C(C)=O)C(c3cn(-c4ccccc4)nc3-c3ccc(Cl)cc3)C2)cc1` (stereo not given): the growth in test [1] is 63.7%; in test [2], 41.3%; in test [3], 32.8%; in test [4] it was 38.5%; in test [5], 12.1%; in test [6], 8.45% (active). Also, the growth was 28% in [7]; 80.2% in test [8]; 43.6% in test [10]; 10.7% in test [20]; 37.3% in test [11]; 17.1% in test [12]. In addition, the growth in test [13] was 68.1%; in [15], 38.1%; in test [16], 54.1%; in [17], -42.6% (active); in test [18] it was 26.2%; in test [19], 15.3%.
